Measurements as given in PubChem BioAssay (NCATS).
Records with an inconclusive call do not appear. A call without a number means that no potency is given here. Active and inactive are the calls of the source. Calls follow the shape of the dose curve; as a rule, active = well fitted inhibition curve with a large enough effect; inconclusive = small, poorly fitted or top-dose-only effect; inactive = flat fitted curve, though single readings scatter.
Potency is read from the fitted curve at half-maximal effect.

These compounds were tested against Voltage-gated inwardly rectifying potassium channel KCNH2 (Homo sapiens) (UniProt Q12809) (assay: qHTS Assay for Small Molecule Inhibitors of the Human hERG Channel Activity (AID 588834;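 also: lower thallium flux fluorescence means stronger hERG block; nearly all actives have a fitted effect of over 50% in size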)). Settings: U2OS BacMam hERG, FluxOR thallium flux fluorescence; series mostly up to 46.1 µM.
Sequence of Voltage-gated inwardly rectifying potassium channel KCNH2 (Homo sapiens) (Q12809 whole entry, looked up): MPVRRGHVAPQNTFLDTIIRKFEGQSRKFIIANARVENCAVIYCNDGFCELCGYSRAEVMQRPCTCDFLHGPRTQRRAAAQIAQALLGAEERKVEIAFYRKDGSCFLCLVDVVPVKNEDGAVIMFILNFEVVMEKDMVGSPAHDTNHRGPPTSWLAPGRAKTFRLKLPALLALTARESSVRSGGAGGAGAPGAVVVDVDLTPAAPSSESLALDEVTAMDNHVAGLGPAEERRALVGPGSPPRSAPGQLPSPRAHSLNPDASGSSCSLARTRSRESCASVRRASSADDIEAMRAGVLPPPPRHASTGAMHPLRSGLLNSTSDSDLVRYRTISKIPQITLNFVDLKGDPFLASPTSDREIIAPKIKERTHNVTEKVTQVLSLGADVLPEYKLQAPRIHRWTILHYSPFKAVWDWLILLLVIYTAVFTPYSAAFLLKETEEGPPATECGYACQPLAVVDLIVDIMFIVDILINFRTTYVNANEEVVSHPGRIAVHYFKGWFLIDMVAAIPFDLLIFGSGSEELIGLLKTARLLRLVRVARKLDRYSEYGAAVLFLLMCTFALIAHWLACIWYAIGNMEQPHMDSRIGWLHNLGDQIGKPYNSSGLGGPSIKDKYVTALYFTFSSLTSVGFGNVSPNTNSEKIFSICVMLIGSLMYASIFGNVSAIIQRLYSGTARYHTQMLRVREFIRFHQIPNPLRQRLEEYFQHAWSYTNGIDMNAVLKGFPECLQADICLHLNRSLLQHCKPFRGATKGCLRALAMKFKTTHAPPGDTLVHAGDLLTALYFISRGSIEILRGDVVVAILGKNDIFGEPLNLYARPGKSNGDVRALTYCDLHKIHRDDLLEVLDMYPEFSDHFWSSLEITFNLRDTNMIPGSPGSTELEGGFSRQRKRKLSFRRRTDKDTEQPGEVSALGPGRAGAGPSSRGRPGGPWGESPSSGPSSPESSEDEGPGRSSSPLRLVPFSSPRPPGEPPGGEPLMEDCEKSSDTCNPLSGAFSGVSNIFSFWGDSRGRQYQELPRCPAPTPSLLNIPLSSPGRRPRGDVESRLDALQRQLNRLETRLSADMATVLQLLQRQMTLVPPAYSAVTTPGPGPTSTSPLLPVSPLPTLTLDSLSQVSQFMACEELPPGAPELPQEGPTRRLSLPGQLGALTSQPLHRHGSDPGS
Summary of the method: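 Step 1: BacMam hERG transduction of U2OS, 4 hrs RT. Step 2: overnight 37 °C, plate 2000 cells/well, 4 hr. Step 3: FluxOR load, compound 10 min, stimulate, read fluorescence.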
For `NC(=O)c1cccnc1`, the Potency was “inactive”.
In the case of `CN1CCN(c2c(F)cc3c(=O)c(C(=O)O)cn(CCF)c3c2F)CC1`, the Potency was “inactive”.
For `COc1ncnc(NS(=O)(=O)c2ccc(N)cc2)c1OC`, the Potency was “inactive”.
`CC(C)Cn1cnc2c(N)nc3ccccc3c21` was tested, and the Potency was “inactive”.
In the case of `Nc1nc(N)nc(-c2cc(Cl)ccc2Cl)n1`, the Potency was “inactive”.
For `Cn1nnc2c(C(N)=O)ncn2c1=O`, the Potency was “inactive”.
In the case of `O=c1oc2c(O)c(O)cc3c(=O)oc4c(O)c(O)cc1c4c23`, the Potency was “inactive”.
`CCn1cc(C(=O)O)c(=O)c2cc(F)c(N3CCNCC3)nc21` was tested, and the Potency was “inactive”.
With `N[C@@H](C(=O)N[C@@H]1C(=O)N2C(C(=O)O)=C(Cl)CS[C@H]12)c1ccccc1` the Potency was “inactive”.
`NC(=O)N1c2ccccc2CC(=O)c2ccccc21` was tested, and the Potency was “inactive”.
With `CCn1cc(C(=O)O)c(=O)c2cc(F)c(N3CCNCC3)cc21` the Potency was “inactive”.
In the case of `CCOC(=O)c1ccc(C#Cc2ccc3c(c2)C(C)(C)CCS3)nc1`, the Potency was 8.91 µM (active).
With `COC(=O)Nc1nc2ccc(C(=O)c3ccccc3)cc2[nH]1` the Potency was “inactive”.
For `Clc1ccccc1CN1CCc2sccc2C1`, the Potency was 14.1 µM (active).
`CN1CCN(c2c(F)cc3c(=O)c(C(=O)O)cn4c3c2OCN4C)CC1` was tested, and the Potency was “inactive”.
For `C[C@@H]1C[C@H]2[C@@H]3CCC4=CC(=O)C=C[C@]4(C)[C@@]3(Cl)[C@@H](O)C[C@]2(C)[C@@]1(OC(=O)c1ccco1)C(=O)CCl`, the Potency was 5.01 µM (active).
In the case of `CCOC(=O)c1ccc(OC(=O)CCCCCN=C(N)N)cc1`, the Potency was “inactive”.
For `CNS(=O)(=O)Cc1ccc2[nH]cc(CCN(C)C)c2c1`, the Potency was “inactive”.
For `COC(=O)Nc1nc2ccc(Sc3ccccc3)cc2[nH]1`, the Potency was “inactive”.
For `O=C(O)c1cccnc1`, the Potency was “inactive”.
With `COc1ccc(-c2ccc3cc(C(=O)O)ccc3c2)cc1C12CC3CC(CC(C3)C1)C2` the Potency was “inactive”.
For `CC(N)C12CC3CC(CC(C3)C1)C2` (centres undefined), the Potency was “inactive”.
In the case of `O=S(=O)(c1cccc2cnccc12)N1CCCNCC1`, the Potency was “inactive”.
In the case of `CCN(C)C(=O)Oc1cccc([C@H](C)N(C)C)c1`, the Potency was “inactive”.
For `CCc1c2c(nc3ccc(OC(=O)N4CCC(N5CCCCC5)CC4)cc13)-c1cc3c(c(=O)n1C2)COC(=O)[C@]3(O)CC`, the Potency was “inactive”.
`C#CCN[C@@H]1CCc2ccccc21` was tested, and the Potency was “inactive”.
With `CCCCOc1ccc(CC(=O)NO)cc1` the Potency was “inactive”.
With `CC(C)(C#N)c1cc(Cn2cncn2)cc(C(C)(C)C#N)c1` the Potency was “inactive”.
With `Cc1oc(=O)oc1CN1CCN(c2cc3c(cc2F)c(=O)c(C(=O)O)c2n3C(C)S2)CC1` (centres undefined) the Potency was “inactive”.
`CCOCC(O)COc1ccc(NC(=O)CC[S+](C)C)cc1` (centres undefined) was tested, and the Potency was “inactive”.
For `CC(C)(Sc1cc(C(C)(C)C)c(O)c(C(C)(C)C)c1)Sc1cc(C(C)(C)C)c(O)c(C(C)(C)C)c1`, the Potency was “inactive”.
In the case of `CCCN[C@H]1CCc2nc(N)sc2C1`, the Potency was “inactive”.
For `COc1cc(NS(=O)(=O)c2ccc(N)cc2)nc(OC)n1`, the Potency was “inactive”.
For `COc1c(N2CCNC(C)C2)c(F)cc2c(=O)c(C(=O)O)cn(C3CC3)c12` (centres undefined), the Potency was “inactive”.
For `Nc1[nH]c(=O)ncc1F`, the Potency was “inactive”.

What follows are compounds tested against Luciferin 4-monooxygenase (Photinus pyralis) (UniProt P08659) (assay: Biochemical firefly luciferase enzyme assay for NPC (AID 624030; also: nearly all actives have a fitted effect of over 70% in size)). Settings: purified P. pyralis luciferase, luminescence, 5 min; series mostly up to 58.6 µM.
Sequence of Luciferin 4-monooxygenase (Photinus pyralis) (P08659 whole entry, looked up): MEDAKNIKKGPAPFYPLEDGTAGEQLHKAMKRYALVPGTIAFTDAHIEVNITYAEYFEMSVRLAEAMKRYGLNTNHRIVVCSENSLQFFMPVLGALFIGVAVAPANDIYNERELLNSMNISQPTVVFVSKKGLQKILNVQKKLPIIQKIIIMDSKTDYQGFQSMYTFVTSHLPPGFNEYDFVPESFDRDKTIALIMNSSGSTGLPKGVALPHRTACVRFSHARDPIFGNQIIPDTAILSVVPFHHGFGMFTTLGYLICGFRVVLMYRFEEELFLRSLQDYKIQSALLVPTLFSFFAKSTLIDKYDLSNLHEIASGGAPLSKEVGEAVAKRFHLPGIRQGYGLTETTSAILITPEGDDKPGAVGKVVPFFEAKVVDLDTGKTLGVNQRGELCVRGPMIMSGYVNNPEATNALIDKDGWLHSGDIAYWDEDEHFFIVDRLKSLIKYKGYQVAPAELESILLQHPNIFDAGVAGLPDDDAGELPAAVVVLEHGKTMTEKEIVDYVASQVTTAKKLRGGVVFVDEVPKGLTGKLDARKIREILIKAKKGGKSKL
Summary of the method: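 Direct inhibition of firefly luciferase enzyme (10 nM final, 50 mM Tris Acetate) assessed by luminescence within 5 minutes. Percent activity scaled between DMSO and PTC124 positive control, with concentration-effect curves classified by fit quality and response.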
For `NC(=O)c1cccnc1`, the Potency was “inactive”.
`CN1CCN(c2c(F)cc3c(=O)c(C(=O)O)cn(CCF)c3c2F)CC1` was tested, and the Potency was “inactive”.
In the case of `COc1ncnc(NS(=O)(=O)c2ccc(N)cc2)c1OC`, the Potency was “inactive”.
For `CC(C)Cn1cnc2c(N)nc3ccccc3c21`, the Potency was “inactive”.
In the case of `Nc1nc(N)nc(-c2cc(Cl)ccc2Cl)n1`, the Potency was “inactive”.
In the case of `Cn1nnc2c(C(N)=O)ncn2c1=O`, the Potency was “inactive”.
`O=c1oc2c(O)c(O)cc3c(=O)oc4c(O)c(O)cc1c4c23` was tested, and the Potency was 36.1 µM (active).
`CCn1cc(C(=O)O)c(=O)c2cc(F)c(N3CCNCC3)nc21` was tested, and the Potency was “inactive”.
For `N[C@@H](C(=O)N[C@@H]1C(=O)N2C(C(=O)O)=C(Cl)CS[C@H]12)c1ccccc1`, the Potency was “inactive”.
With `NC(=O)N1c2ccccc2CC(=O)c2ccccc21` the Potency was “inactive”.
In the case of `CCn1cc(C(=O)O)c(=O)c2cc(F)c(N3CCNCC3)cc21`, the Potency was “inactive”.
For `CCOC(=O)c1ccc(C#Cc2ccc3c(c2)C(C)(C)CCS3)nc1`, the Potency was “inactive”.
In the case of `COC(=O)Nc1nc2ccc(C(=O)c3ccccc3)cc2[nH]1`, the Potency was “inactive”.
With `Clc1ccccc1CN1CCc2sccc2C1` the Potency was “inactive”.
In the case of `CN1CCN(c2c(F)cc3c(=O)c(C(=O)O)cn4c3c2OCN4C)CC1`, the Potency was “inactive”.
For `CCOC(=O)c1ccc(OC(=O)CCCCCN=C(N)N)cc1`, the Potency was “inactive”.
With `CNS(=O)(=O)Cc1ccc2[nH]cc(CCN(C)C)c2c1` the Potency was “inactive”.
`COC(=O)Nc1nc2ccc(Sc3ccccc3)cc2[nH]1` was tested, and the Potency was “inactive”.
In the case of `O=C(O)c1cccnc1`, the Potency was “inactive”.
`COc1ccc(-c2ccc3cc(C(=O)O)ccc3c2)cc1C12CC3CC(CC(C3)C1)C2` was tested, and the Potency was “inactive”.
With `CC(N)C12CC3CC(CC(C3)C1)C2` (centres undefined) the Potency was “inactive”.
For `O=S(=O)(c1cccc2cnccc12)N1CCCNCC1`, the Potency was “inactive”.
With `CCN(C)C(=O)Oc1cccc([C@H](C)N(C)C)c1` the Potency was “inactive”.
For `CCc1c2c(nc3ccc(OC(=O)N4CCC(N5CCCCC5)CC4)cc13)-c1cc3c(c(=O)n1C2)COC(=O)[C@]3(O)CC`, the Potency was “inactive”.
With `C#CCN[C@@H]1CCc2ccccc21` the Potency was “inactive”.
In the case of `CCCCOc1ccc(CC(=O)NO)cc1`, the Potency was “inactive”.
In the case of `CC(C)(C#N)c1cc(Cn2cncn2)cc(C(C)(C)C#N)c1`, the Potency was “inactive”.
With `Cc1oc(=O)oc1CN1CCN(c2cc3c(cc2F)c(=O)c(C(=O)O)c2n3C(C)S2)CC1` (centres undefined) the Potency was “inactive”.
For `CCOCC(O)COc1ccc(NC(=O)CC[S+](C)C)cc1` (centres undefined), the Potency was “inactive”.
In the case of `CC(C)(Sc1cc(C(C)(C)C)c(O)c(C(C)(C)C)c1)Sc1cc(C(C)(C)C)c(O)c(C(C)(C)C)c1`, the Potency was “inactive”.
For `CCCN[C@H]1CCc2nc(N)sc2C1`, the Potency was “inactive”.
In the case of `COc1cc(NS(=O)(=O)c2ccc(N)cc2)nc(OC)n1`, the Potency was “inactive”.
With `COc1c(N2CCNC(C)C2)c(F)cc2c(=O)c(C(=O)O)cn(C3CC3)c12` (centres undefined) the Potency was “inactive”.
For `Nc1[nH]c(=O)ncc1F`, the Potency was “inactive”.
